Several values for one entry are separate records, joined by “and”; a condition that tells them apart may be missing. Equal values may be shown once. Records with an inconclusive call do not appear. A structure can be active in one record and inactive in another. Activity calls are given as the source filed them. How the source made its calls, unless noted: active means hit-call score of the fitted dose curve at least 0.9, where 1 is the maximum; inactive means score below 0.9.
What was measured:
[1] = read-out: Interleukin-1 alpha (IL1a), IL1A (gene 3552); experiment: BSK_LPS_IL1a: BioMAP Diversity Plus: LPS Assay for Interleukin-1 alpha (IL1a) Biomarker Activity (AID 2283080); details: primary human HUVEC with PBMC; actives raise or lower the signal
Method in brief: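 ELISA read-out of IL-1 alpha from a human primary vascular co-culture (endothelium plus PBMC) under LPS, sampled 24 hours post-dosing. Activity was fitted in both directions relative to DMSO controls.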

[2] = BSK_LPS_PGE2: BioMAP Diversity Plus: LPS Assay for Prostaglandin E2 (PGE2) Biomarker Activity (AID 2283082); details: primary human HUVEC with PBMC; actives raise or lower the signal;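 on AC50: secreted prostaglandin E2 measured by ELISA in LPS-stimulated co-culture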
Method in brief: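 HUVEC plus PBMC co-culture stimulated with LPS; secreted PGE2 quantified by ELISA 24 h after chemical dosing. Activity fitted bidirectionally against DMSO as negative control and baseline; parallel SRB total-protein staining served as cytotoxicity check.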

[3] = read-out: Macrophage colony-stimulating factor (MCSF), CSF1 (gene 1435); experiment: BSK_LPS_MCSF: BioMAP Diversity Plus: LPS Assay for Macrophage colony-stimulating factor (MCSF) Biomarker Activity (AID 2283083); details: primary human HUVEC with PBMC; actives raise or lower the signal
Method in brief: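 ELISA readout of M-CSF after 24 h compound exposure in a human endothelial/PBMC co-culture. Activity, in either direction, is fitted relative to DMSO vehicle.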

[4] = read-out: Tissue Factor, F3 (gene 2152); experiment: BSK_LPS_TissueFactor: BioMAP Diversity Plus: LPS Assay for Tissue Factor Biomarker Activity (AID 2283084); details: primary human HUVEC with PBMC; actives raise or lower the signal
Method in brief: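 ELISA signal for cell-surface Tissue Factor (CD142) was read 24 h after compound dosing of an LPS-stimulated human endothelial–PBMC primary co-culture. Gain or loss of signal was scored relative to DMSO.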

[5] = read-out: Tumor necrosis factor (Homo sapiens) (UniProt P01375); experiment: BSK_LPS_TNFa: BioMAP Diversity Plus: LPS Assay for Tumour Necrosis Factor alpha (TNFa) Biomarker Activity (AID 2283085); details: primary human HUVEC with PBMC; actives raise or lower the signal
Method in brief: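 Human umbilical vein endothelial cells co-cultured with PBMC were exposed to test chemical and TNFa measured by ELISA 24 h after dosing. Bidirectional curve fitting was done relative to DMSO as negative control and baseline.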

[6] = read-out: Vascular cell adhesion molecule 1 (VCAM1), VCAM1 (gene 7412); experiment: BSK_LPS_VCAM1: BioMAP Diversity Plus: LPS Assay for Vascular cell adhesion molecule 1 (VCAM1) Biomarker Activity (AID 2283086); details: primary human HUVEC with PBMC; actives raise or lower the signal
Method in brief: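 Human umbilical vein endothelial cells co-cultured with peripheral blood mononuclear cells under LPS stimulation were exposed to test chemical for 24 h. VCAM-1 levels were then measured by ELISA, with bidirectional curve fitting relative to DMSO as negative control and baseline.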

CD38, CD38 (gene 952) = experiment: BSK_SAg_CD38: BioMAP Diversity Plus: SAg Assay for CD38 Biomarker Activity (AID 2283087); details: primary human HUVEC with PBMC; actives raise or lower the signal
Method in brief: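 Fluorescence ELISA of cell-surface CD38 served as the read-out, with either increase or decrease fitted against DMSO controls. Cells were a human umbilical vein endothelium plus PBMC co-culture under SEB/TSST-1 stimulation, measured 24 h after dosing.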

CD40, CD40 (gene 958) = experiment: BSK_SAg_CD40: BioMAP Diversity Plus: SAg Assay for CD40 Biomarker Activity (AID 2283088); details: primary human HUVEC with PBMC; actives raise or lower the signal
Method in brief: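 Compounds were dosed onto a human primary endothelial–PBMC co-culture, and after 24 h CD40 was quantified by ELISA using a fluorescence signal. Activity in either direction was fitted relative to DMSO.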

CD69, CD69 (gene 969) = experiment: BSK_SAg_CD69: BioMAP Diversity Plus: SAg Assay for CD69 Biomarker Activity (AID 2283089); details: primary human HUVEC with PBMC; actives raise or lower the signal;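 on AC50: cell surface CD69 protein quantified by ELISA with fluorescence detection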
Method in brief: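 HUVEC co-cultured with PBMC were dosed with chemical, and CD69 was measured by ELISA with fluorescence read-out 24 h later. Bidirectional curve fitting used DMSO as negative control and activity baseline.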

[7] = read-out: Monocyte Chemoattractant Protein-1 (MCP1), CCL2 (gene 6347); experiment: BSK_SAg_MCP1: BioMAP Diversity Plus: SAg Assay for Monocyte Chemoattractant Protein-1 (MCP1) Biomarker Activity (AID 2283090); details: primary human HUVEC with PBMC; actives raise or lower the signal
Method in brief: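 MCP-1 levels in the endothelial–PBMC SAg co-culture were quantified by ELISA at 24 h post-dosing; both increases and decreases versus DMSO scored. Cytotoxicity monitored by SRB total protein in parallel cultures.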

[8] = read-out: E-selectin (Homo sapiens) (UniProt P16581); experiment: BSK_SAg_Eselectin: BioMAP Diversity Plus: SAg Assay for Eselectin Biomarker Activity (AID 2283091); details: primary human HUVEC with PBMC; actives raise or lower the signal
Method in brief: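 Co-culture: HUVEC + PBMC. Dose compound; 24 h. ELISA for E-selectin. Bidirectional fit vs DMSO.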

[9] = read-out: Monokine induced gamma interferon (MIG), CXCL9 (gene 4283); experiment: BSK_SAg_MIG: BioMAP Diversity Plus: SAg Assay for Monokine induced gamma interferon (MIG) Biomarker Activity (AID 2283092); details: primary human HUVEC with PBMC; actives raise or lower the signal
Method in brief: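 HUVEC plus human PBMC co-culture, chemicals dosed and MIG (CXCL9) quantified by ELISA at 24 h. Bidirectional curve fitting against DMSO as negative control and baseline, so both gain and loss of signal count as activity.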

[10] = BSK_SAg_PBMCCytotoxicity: PBMC Cytotoxicity Assessment in the BioMAP Diversity Plus: SAg Assay (AID 2283093); details: primary human HUVEC with PBMC;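 further: PBMC viability measured as Alamar Blue reduction fluorescence at 546/580 nm; fitted both ways against DMSO so a hit may be loss or gain of signal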;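 on AC50: PBMC superantigen activated with SEB plus TSST-1 one hour after compound addition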
Method in brief: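 HUVEC/PBMC co-culture; PBMC exposed to chemical 1 h before SEB and TSST-1 activation (20 ng/mL each), incubated 90 h, then Alamar Blue 6 h, fluorescence 546/580 nm. Bidirectional fit versus DMSO baseline.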

[11] = read-out: Interleukin-8 (IL8), CXCL8 (gene 3576); experiment: BSK_SAg_IL8: BioMAP Diversity Plus: SAg Assay for Interleukin-8 (IL8) Biomarker Activity (AID 2283094); details: primary human HUVEC with PBMC; actives raise or lower the signal
Method in brief: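 Human umbilical vein endothelial cells co-cultured with peripheral blood mononuclear cells; IL-8 measured by ELISA 24 h after chemical dosing. Bidirectional concentration-response fitting used DMSO as negative control and activity baseline.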

[12] = BSK_SAg_Proliferation: Cell Proliferation Assessment in the BioMAP Diversity Plus: SAg Assay (AID 2283095); details: primary human HUVEC with PBMC;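 further: relative cell number as total protein by SRB absorbance in sub-confluent culture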
Method in brief: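 Human umbilical vein endothelial cells co-cultured with peripheral blood mononuclear cells; total protein measured by sulforhodamine B staining (0.1% SRB after 10% TCA fixation), absorbance at 560 nm, at 96 h. Bidirectional fit against DMSO baseline.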

[13] = BSK_SAg_SRB: Viability Assessment in the BioMAP Diversity Plus: SAg Assay (AID 2283096); details: primary human HUVEC with PBMC;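 further: cells read one day after compound addition; hits may be either gain or loss of signal compared with DMSO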
Method in brief: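 Human umbilical vein endothelial cells co-cultured with PBMC, read 24 h after compound dosing. Total protein measured by sulforhodamine B staining (0.1% SRB after 10% TCA fixation, absorbance 560 nm); bidirectional fit versus DMSO baseline.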

[14] = read-out: Monocyte Chemoattractant Protein-1 (MCP1), CCL2 (gene 6347); experiment: BSK_LPS_MCP1: BioMAP Diversity Plus: LPS Assay for Monocyte Chemoattractant Protein-1 (MCP1) Biomarker Activity (AID 2283081); details: primary human HUVEC with PBMC; actives raise or lower the signal;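 on AC50: secreted MCP-1 protein quantified by ELISA in culture supernatant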
Method in brief: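 Human endothelial–PBMC co-cultures were dosed with chemical, then LPS-driven MCP-1 levels were quantified by ELISA at 24 h. Activity in either direction was fitted versus DMSO negative control.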

[15] = biological target: human CYP2A6, CYP2A6 (gene 1548) (UniProt P11509); experiment: NVS_ADME_hCYP2A6: NovaScreen (NVS) CYP450-related Enzyme Activity (ADME) Assay for human CYP2A6 (AID 2283099; active means hit-call score of the fitted dose curve at least 0.9, where 1 is the maximum)
Method in brief: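 Fluorescent substrate turnover by recombinant CYP2A6 (insect cell source), 0.5 h read. Screen: 10 uM, duplicate; threshold hits (e.g. 30% inhibition) → singleton concentration-response, top 20 uM. Positive and negative controls on every plate.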

[16] = biological target: human CYP2B6, CYP2B6 (gene 1555) (UniProt P20813); experiment: NVS_ADME_hCYP2B6: NovaScreen (NVS) CYP450-related Enzyme Activity (ADME) Assay for human CYP2B6 (AID 2283101; active means hit-call score of the fitted dose curve at least 0.9, where 1 is the maximum)
Method in brief: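 Recombinant human CYP2B6 with fluorogenic substrate, read by fluorescence intensity 1 h after dosing. Primary screen in duplicate at 10 uM, actives followed in concentration series; signal loss relative to acetonitrile control.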

Measured: AC50

E-selectin (Homo sapiens), sequence (P16581 whole entry, looked up): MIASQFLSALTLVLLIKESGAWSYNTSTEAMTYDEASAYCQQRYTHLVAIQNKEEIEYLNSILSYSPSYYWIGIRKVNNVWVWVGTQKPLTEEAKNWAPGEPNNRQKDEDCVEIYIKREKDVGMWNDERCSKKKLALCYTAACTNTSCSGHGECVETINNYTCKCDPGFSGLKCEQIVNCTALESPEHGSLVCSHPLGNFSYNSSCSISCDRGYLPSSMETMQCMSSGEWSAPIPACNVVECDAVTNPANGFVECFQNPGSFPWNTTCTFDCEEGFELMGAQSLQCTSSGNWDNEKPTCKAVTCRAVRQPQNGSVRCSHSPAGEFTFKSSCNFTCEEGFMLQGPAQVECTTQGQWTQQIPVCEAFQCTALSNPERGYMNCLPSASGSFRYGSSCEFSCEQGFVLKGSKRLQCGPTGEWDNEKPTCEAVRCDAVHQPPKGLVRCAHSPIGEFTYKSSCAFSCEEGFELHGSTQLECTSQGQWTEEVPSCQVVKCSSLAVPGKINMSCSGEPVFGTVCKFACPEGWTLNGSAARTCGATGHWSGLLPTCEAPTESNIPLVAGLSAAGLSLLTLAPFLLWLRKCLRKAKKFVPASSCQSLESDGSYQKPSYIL
Tumor necrosis factor (Homo sapiens), sequence (P01375 whole entry, looked up): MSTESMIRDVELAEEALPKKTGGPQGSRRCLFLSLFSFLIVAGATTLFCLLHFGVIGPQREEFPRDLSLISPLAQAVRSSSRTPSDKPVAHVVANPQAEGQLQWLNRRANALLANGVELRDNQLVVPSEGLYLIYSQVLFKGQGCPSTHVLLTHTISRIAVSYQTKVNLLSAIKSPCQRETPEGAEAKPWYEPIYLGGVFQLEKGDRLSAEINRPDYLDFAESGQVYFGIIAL
human CYP2A6, CYP2A6 (gene 1548), sequence (P11509 whole entry, looked up): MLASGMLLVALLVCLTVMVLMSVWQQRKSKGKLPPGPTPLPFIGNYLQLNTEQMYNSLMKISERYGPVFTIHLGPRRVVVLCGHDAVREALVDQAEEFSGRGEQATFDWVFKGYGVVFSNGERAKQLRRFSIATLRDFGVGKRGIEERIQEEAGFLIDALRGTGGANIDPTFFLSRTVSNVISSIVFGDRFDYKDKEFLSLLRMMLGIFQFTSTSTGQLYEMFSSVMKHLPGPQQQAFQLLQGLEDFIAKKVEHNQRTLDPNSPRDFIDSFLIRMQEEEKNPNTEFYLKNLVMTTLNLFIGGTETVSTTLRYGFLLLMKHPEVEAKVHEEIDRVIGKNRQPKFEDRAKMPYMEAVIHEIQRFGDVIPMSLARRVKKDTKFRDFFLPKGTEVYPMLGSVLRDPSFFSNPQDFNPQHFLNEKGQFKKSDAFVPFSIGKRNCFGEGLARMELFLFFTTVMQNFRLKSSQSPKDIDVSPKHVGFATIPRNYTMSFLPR
human CYP2B6, CYP2B6 (gene 1555), sequence (P20813 whole entry, looked up): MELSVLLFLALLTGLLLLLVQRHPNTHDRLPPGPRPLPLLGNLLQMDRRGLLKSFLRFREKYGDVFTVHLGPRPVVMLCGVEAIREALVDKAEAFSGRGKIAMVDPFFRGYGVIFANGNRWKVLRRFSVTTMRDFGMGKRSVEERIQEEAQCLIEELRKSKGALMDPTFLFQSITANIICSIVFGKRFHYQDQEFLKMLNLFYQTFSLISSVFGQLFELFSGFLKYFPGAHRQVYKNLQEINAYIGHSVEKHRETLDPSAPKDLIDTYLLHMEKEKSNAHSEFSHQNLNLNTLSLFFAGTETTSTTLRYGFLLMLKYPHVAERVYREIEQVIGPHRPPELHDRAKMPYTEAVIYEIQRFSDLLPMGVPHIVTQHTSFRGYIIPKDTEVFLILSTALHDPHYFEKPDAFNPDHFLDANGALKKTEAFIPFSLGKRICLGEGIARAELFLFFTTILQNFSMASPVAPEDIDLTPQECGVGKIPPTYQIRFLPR

CCCCCC1=CCCC1=O
active: [6] 24 µM
not listed: [14] | [15] | [16]
inactive: all other assays above

C1CNCCN1
not listed: [15] | [16]
inactive: all other assays above

Oc1c(Cl)cc(Cl)c(Cl)c1Cl
active: [3] 26 µM | [4] 20 µM | [6] 20 µM | CD38, CD38 (gene 952) 20 µM | CD40, CD40 (gene 958) 20 µM | CD69, CD69 (gene 969) 27.8 µM | [7] 31.2 µM | [8] 20 µM | [9] 32.2 µM | [10] 68.3 nM | [11] 29.9 µM | [12] 20 µM | [13] 20 µM
inactive: [1] | [2] | [5]

c1ccc(Nc2cccc3ccccc23)cc1
inactive: [4] | [9]
active: [1] 34.1 µM and 34.7 µM | [14] 27.8 µM and 29.1 µM | [2] 2.88 µM and 2.19 µM | [3] 31.2 µM and 16.1 µM | [5] 31.6 µM and 29.9 µM | [6] 32.5 µM and 28.1 µM | CD38, CD38 (gene 952) 30.4 µM and 31.1 µM | CD40, CD40 (gene 958) 28.9 µM and 26.5 µM | CD69, CD69 (gene 969) 30.4 µM and 33.2 µM | [7] 29.4 µM and 30.4 µM | [8] 31.8 µM and 33.5 µM | [10] 34.3 µM and 36.9 µM | [11] 31.1 µM and 30.7 µM | [12] 31.3 µM and 30.4 µM | [13] 28.7 µM and 30.3 µM

O=C(O)C(F)(F)C(F)(F)C(F)(F)C(F)(F)C(=O)O
not listed: [15] | [16]
inactive: all other assays above

CCOC(=O)/C=C\C(=O)OCC
active: [8] 20 µM
not listed: [14] | [15] | [16]
inactive: all other assays above

C=CC(=O)OCCCCCCOC(=O)C=C
active: [1] 8.11 µM | [14] 4.29 µM | [2] 2.13 µM | [3] 5.31 µM | [4] 9.18 µM | [5] 3.96 µM | [6] 5.81 µM | CD38, CD38 (gene 952) 3.8 µM | CD40, CD40 (gene 958) 11 µM | CD69, CD69 (gene 969) 2.98 µM | [7] 11 µM | [8] 5.55 µM | [9] 7.05 µM | [10] 3970 nM | [11] 0.714 µM | [12] 0.89 µM | [13] 20 µM

c1ccc2c(c1)[nH]c1ccccc12
active: [11] 2.72 µM
inactive: [1] | [2] | [3] | [4] | [5] | [6] | CD38, CD38 (gene 952) | CD40, CD40 (gene 958) | CD69, CD69 (gene 969) | [7] | [8] | [9] | [10] | [11] | [12] | [13]

O=C(Cl)c1c(Cl)c(Cl)c(C(=O)Cl)c(Cl)c1Cl
not listed: [15] | [16]
inactive: all other assays above

Cc1ccc([N+](=O)[O-])cc1N
active: [8] 5.91 µM | [15] 10 µM | [16] 2.51 µM
inactive: all other assays above

CCc1cccc(C)c1N(C(=O)CS(=O)(=O)O)C(C)COC (stereo not drawn)
not listed: [15] | [16]
inactive: all other assays above

CC1(C)CC(O)CC(C)(C)N1[O]
not listed: [15] | [16]
inactive: all other assays above

Source: PubChem BioAssay (EPA / NIEHS)
